# Assay results from PubChem BioAssay AID1942 (Johns Hopkins Ion Channel Center, 2009).
# Among all 2,400 compounds or so, about 580 (24%) were called active.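 The calls were made as follows: active = activity change at or above the mean plus 3 SD of buffer wells without dofetilide, per plate; inactive = the rest.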 Only a sample is shown.
# Biological target: Potassium voltage-gated channel subfamily KQT member 2 (Rattus norvegicus) (UniProt O88943)
# Assay: rat KCNQ2 channel activation by compounds alone, confirmation, counter-screen for hERG block protector project, cell-based, CHO, FluxOR thallium flux (AID 1942);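 also: normalized value minus buffer-control mean plus three SD of buffer wells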
# Settings: CHO-KCNQ2 cells, FluxOR thallium flux fluorescence; at 10 µM; hits give high values
# Chain of Potassium voltage-gated channel subfamily KQT member 2 (Rattus norvegicus) (O88943 whole entry, looked up): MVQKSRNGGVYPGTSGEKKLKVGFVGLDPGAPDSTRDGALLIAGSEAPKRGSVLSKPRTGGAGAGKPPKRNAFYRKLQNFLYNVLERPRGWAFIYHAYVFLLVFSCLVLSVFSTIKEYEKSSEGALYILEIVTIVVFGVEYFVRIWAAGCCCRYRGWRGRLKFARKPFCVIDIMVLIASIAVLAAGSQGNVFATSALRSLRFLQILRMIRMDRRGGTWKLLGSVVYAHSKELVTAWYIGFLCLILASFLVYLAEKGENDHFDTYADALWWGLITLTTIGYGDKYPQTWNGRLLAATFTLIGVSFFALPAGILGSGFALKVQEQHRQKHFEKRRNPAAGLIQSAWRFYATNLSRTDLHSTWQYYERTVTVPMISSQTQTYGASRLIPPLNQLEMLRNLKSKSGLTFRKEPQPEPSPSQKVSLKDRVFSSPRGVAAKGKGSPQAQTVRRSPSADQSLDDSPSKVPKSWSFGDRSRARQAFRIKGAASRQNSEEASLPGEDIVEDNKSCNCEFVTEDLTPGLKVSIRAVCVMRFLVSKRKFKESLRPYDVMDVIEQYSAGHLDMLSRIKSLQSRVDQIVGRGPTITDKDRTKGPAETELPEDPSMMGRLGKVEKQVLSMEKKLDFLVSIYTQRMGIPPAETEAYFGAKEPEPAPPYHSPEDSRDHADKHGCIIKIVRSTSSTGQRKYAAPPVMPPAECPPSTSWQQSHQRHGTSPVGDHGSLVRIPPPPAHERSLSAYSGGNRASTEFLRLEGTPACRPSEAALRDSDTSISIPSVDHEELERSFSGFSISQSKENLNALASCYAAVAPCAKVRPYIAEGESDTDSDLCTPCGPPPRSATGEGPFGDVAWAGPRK
row,Structure (SMILES),"activity change, less the hit threshold"
1,CCOC(=O)N1CCN(c2c(-c3ccc(C)c(C)c3)c(=O)c2=O)CC1,-10.9% (inactive)
2,COc1ccc(OC)c(NC(=O)C(=S)NC2CCCCC2)c1,-21.2% (inactive)
3,CCNC(=O)NC1c2ccccc2CSc2ccccc21 (stereo not drawn),-20.6% (inactive)
4,COc1ccc(C(C(=O)NC(C)(C)C)N(C(=O)CCC(=O)Nc2cc(C)on2)c2cccc(F)c2)cc1 (stereo not drawn),-14.9% (inactive)
5,C[n+]1ccccc1COc1ccc(C(C)(C)C)cc1,-21.7% (inactive)
6,Cc1ccc(NC(=O)C2C3CCC(O3)C2C(=O)O)cc1C (stereo not drawn),-2.7% (inactive)
7,CSc1nc(C)c2c(n1)N(c1ccc(C(C)C)cc1)CC2,-17.3% (inactive)
8,COC(=O)C1CCCN1C(=O)COc1ccc(Cl)cc1Br (stereo not drawn),8.6% (active)
9,Oc1ccc(Br)cc1-c1n[nH]c(=S)n1Cc1ccccc1,-4.7% (inactive)
10,COc1cc(NC(=O)CSc2ncnc3sc4c(c23)CCC(C)C4)c(C(=O)O)cc1OC (stereo not drawn),89.6% (active)
11,Cc1ccc(-c2nc3ccc(Cl)cc3c(=O)n2O)cc1,104% (active)
12,Cc1cccc(C(=O)CC(=O)c2cc(Cl)ccc2O)c1,-14.2% (inactive)
13,COC(=O)CCn1[nH]c(=O)c2ccccc2c1=O,-15.8% (inactive)
14,CCCCCCCCCCn1c2c(c(=N)c3c1CCC3)CCC2,26.3% (active)
15,O=C(NCc1ccc(Cl)cc1)C1CCN(S(=O)(=O)c2cccc3nonc23)CC1,-10% (inactive)
16,COCCCN1C(=O)C(=O)/C(=C(/O)c2ccc(S(=O)(=O)N3CCOCC3)cc2)C1c1ccc(F)cc1 (stereo not drawn),-9.9% (inactive)
17,CC(C)COn1c(=S)[nH]c2ccccc2c1=O,11.1% (active)
18,O=C(OCc1ccc([N+](=O)[O-])cc1)c1cc2ccccc2oc1=O,-21.1% (inactive)
19,O=c1c2cccnc2[nH]c(=S)n1CCC1=CCCCC1,48.1% (active)
20,CCc1ccc(C(=O)CSc2nc3ccccc3c(=O)[nH]2)cc1,-15.1% (inactive)
21,COc1ccc(-n2c(SCc3ccccn3)nc3c(c2=O)SCC3)cc1OC,-2.7% (inactive)
22,CC(C)(C)NC(=O)C(=O)NNC(=O)c1ccccc1,-9.7% (inactive)
23,C=CCn1c(=S)[nH]c2sc3c(c2c1=O)CCCC3,46.1% (active)
24,O=C(CCc1ccccc1)NC(=S)Nc1cc(C(F)(F)F)ccc1N1CCOCC1,-30.4% (inactive)
25,Cc1cccc(OCC(=O)NCc2nc(-c3ccccc3)no2)c1,-17.2% (inactive)

row,Structure (SMILES),"activity change, less the hit threshold"
1,S=c1[nH]c(-c2ccccc2)cn1/N=C/c1cccc2ccccc12,-7.9% (inactive)
2,COC(=O)Oc1ccc(/C=C/C(=O)OC(C)C)cc1OC(=O)OC,3% (active)
3,CCc1nc(C)ccc1OCC(=O)N1CCc2c([nH]c3ccccc23)C1c1ccccn1 (stereo not drawn),-18.2% (inactive)
4,O=C(CCC(=O)Nc1ccccc1)NNC(=O)c1ccco1,-23.9% (inactive)
5,CC1(C)CC2(CCO1)C(Nc1ccccc1)=NC(=S)N2CC(N)=O (stereo not drawn),-15.8% (inactive)
6,COc1ccc(C(=O)NNC(=O)CSc2nnc(COc3ccccc3)n2C)cc1,-15.5% (inactive)
7,O=C(NC(=S)N(Cc1ccccc1)Cc1ccccc1)c1ccccc1F,38.8% (active)
8,O=C(COc1ccc(Cl)cc1)N1CCN(Cc2ccc3c(c2)OCO3)CC1,-4.9% (inactive)
9,CC1CCN(C(=S)NC(=O)c2cccc([N+](=O)[O-])c2)CC1,5.8% (active)
10,Cc1cccc(NC(=S)N/N=C2\CC(C)(C)Oc3ccc(O)cc32)c1,-9.9% (inactive)
11,O=c1c2cc(Br)ccc2nc(-c2cccc(Cl)c2)n1O,111% (active)
12,Cc1ccc2c(c1)c1nnc(SCC(=O)Nc3ccc(N(C)C)cc3)nc1n2CC(=O)O,-16.6% (inactive)
13,O=c1cc(O)c2sc(Nc3ccc(F)c(Cl)c3)nc2[nH]1,-20.3% (inactive)
14,Cc1ccc2[nH]c(=O)c(C(c3nnnn3C3CCCC3)N3CCCc4ccccc43)cc2c1 (stereo not drawn),13.3% (active)
15,Cc1nc(NCc2cccnc2)c2c3c(sc2n1)CC(C)CC3 (stereo not drawn),26.7% (active)
16,O=C(CNC1CCCCCC1)Nc1ccccc1N1CCOCC1,-21.6% (inactive)
17,CN(C)NC(=O)C(NC(=O)c1ccc(N)cc1)C12CC3CC(CC(C3)C1)C2 (stereo not drawn),-13.9% (inactive)
18,COC(=O)CNC(=S)NC(=O)c1ccc(C(C)(C)C)cc1,-13% (inactive)
19,O=C(NC(=S)Nc1ccccc1N1CCCCC1)c1cccs1,-23.1% (inactive)
20,C/C(=N\Nc1nc(C)c(C)s1)c1ccc([N+](=O)[O-])cc1,17% (active)
21,COc1ccc(-c2csc(NC(=S)NC(=O)c3ccco3)n2)cc1Br,-3.7% (inactive)
22,Cc1cc(C(=O)NNC(=O)c2cccs2)nn1C(C)(C)C,-14.9% (inactive)
23,Cc1nnc2c(SC(C)C)nc3ccccc3n12,-19.3% (inactive)
24,O=C(NC(=S)Nc1ccccc1F)c1ccc(Br)o1,59.7% (active)
25,C/C(=N\Nc1nc2ccccc2nc1C)c1ccccc1O,7.3% (active)

row,Structure (SMILES),"activity change, less the hit threshold"
1,O=C1C2C3C=CC(C4CC34)C2C(=O)N1/N=C/c1ccc(-c2ccc(F)cc2[N+](=O)[O-])o1 (stereo not drawn),-20.9% (inactive)
2,COc1ccccc1-n1cnc2sc(C)c(C)c2c1=O,-17.7% (inactive)
3,CCOc1ccc(N(CC)C(=O)COc2cc(=O)n(C)c3ccccc23)cc1,-27% (inactive)
4,O=c1oc2cc(OCCO)ccc2c2c1CCCC2,-17.1% (inactive)
5,CC(C)Oc1cc(S(=O)(=O)N2CCCCC2)ccc1N,-15.7% (inactive)
6,COC(=O)Sc1nnc(-c2ccc(Br)cc2)o1,-1.8% (inactive)
7,Cc1ccc(-c2csc(=S)[nH]2)cc1,83.7% (active)
8,Cc1onc(-c2ccccc2Cl)c1C(=O)NC(=S)Nc1ccc(C(C)C)cc1,-9% (inactive)
9,CC(NS(=O)(=O)c1ccccc1)C(N)=O (stereo not drawn),-21.1% (inactive)
10,COc1ccc(OCC(=O)NNC(=O)C(=O)Nc2ccc(C)cc2)cc1,-23.7% (inactive)
11,O=C(NC(=S)Nc1ccccc1N1CCCC1)c1cccs1,-17.3% (inactive)
12,Cc1cnc(NC(=O)CN2CCN(c3ccccc3F)CC2)s1,-16.9% (inactive)
13,COc1ccc(C(=O)Nc2ccccc2C(=O)O)cc1Cl,-8.6% (inactive)
14,O=C(CN1C(=O)COc2ccccc21)NNC(=O)Nc1ccccc1F,-21.5% (inactive)
15,COc1ccc(NC(=O)C(=O)NNC(=O)COc2ccc(Cl)cc2)c(OC)c1,15.6% (active)
16,CN(Cc1ccccc1)C1CCN(Cc2ccccc2[N+](=O)[O-])CC1,-15.5% (inactive)
17,CCOC(=O)c1n[nH]n2c1nc(=S)c1ccccc12,49.6% (active)
18,CCCNC(=O)CN1C(=O)NC(Cc2c[nH]c3ccccc23)C1=O (stereo not drawn),-17.5% (inactive)
19,Cc1ccc(Nc2nc(-c3cccs3)cs2)nc1,-16.1% (inactive)
20,O=C(OCc1ccccc1)C1=NNC2C(=O)N(c3ccc(Br)cc3)C(=O)C12 (stereo not drawn),-11.1% (inactive)
21,Cc1ccc(-n2nc(C)c3c2OC(N)=C(C#N)C3c2ccoc2)cc1 (stereo not drawn),-13.7% (inactive)
22,COc1cccc(CN=c2c([N+](=O)[O-])nn(-c3ccccc3C)n2O)c1,-19.6% (inactive)
23,N#C/C(=C\c1ccc(-c2ccccc2Cl)o1)C(=O)Nc1nc2ccccc2s1,-10.9% (inactive)
24,O=C(NCC(c1cccs1)N1CCOCC1)c1cc(S(=O)(=O)N2CCOCC2)ccc1F (stereo not drawn),-15.4% (inactive)
25,Oc1ccc(N=Nc2ccc3c(c2)OCCO3)c2ncccc12,-11.2% (inactive)

row,Structure (SMILES),"activity change, less the hit threshold"
1,COc1ccc(C(=O)NCc2nnc(SCC(=O)NC3CCCCC3)n2C)cc1,-21.9% (inactive)
2,CCOC(=O)c1cnc(-n2nc(C)cc2C)nc1NNc1nc(-c2ccccc2)cc(-c2ccccc2)n1,-15% (inactive)
3,CCC1=NN(C(=O)c2ccc(Cl)cc2)C(O)(c2ccc(C)cc2)C1 (stereo not drawn),-12.6% (inactive)
4,CCOc1cc(/C=C2/C(=O)ON=C2C)ccc1O,-11.8% (inactive)
5,Cc1n[nH]c(C)c1CCNC(=O)C1CCC(=O)N(Cc2ccccc2F)C1 (stereo not drawn),-14% (inactive)
6,O=C(NC(=S)Nc1nc(-c2ccccc2)cs1)c1ccco1,-0.7% (inactive)
7,Cc1ccc(-n2nc3ccc(N)cc3n2)c(C)c1,-29.1% (inactive)
8,Nc1cc(N)nc(SCc2cc(=O)oc3cc4c(cc23)CCC4)n1,-20.8% (inactive)
9,Cc1cc(NC(=O)CSc2nc(C3CC3)nc3sc(C)c(C)c23)no1,19.9% (active)
10,Nc1nonc1-n1nnc(C(=O)N/N=C/c2ccccn2)c1-c1ccccc1,-18.1% (inactive)
11,CCC(C)(C)C1CCc2c(sc(NC(=O)c3ccccc3C(=O)O)c2C#N)C1 (stereo not drawn),38.4% (active)
12,COc1ccc(C)cc1NC(=O)C(=O)NNC(=O)c1ccco1,73.2% (active)
13,O=C(NC(=S)N1CCN(c2ccc(F)cc2)CC1)c1cccs1,25.4% (active)
14,O=c1c(O)c(-c2cccs2)oc2ccc(Cl)cc12,111% (active)
15,CC(C)=CCCC1=CCC2C(=O)NNC(=O)C2C1 (stereo not drawn),-15.8% (inactive)
16,CN(C)C(=O)c1cc(C(=O)c2ccc(Cl)cc2Cl)c[nH]1,-14.9% (inactive)
17,CCC(=O)Nc1ccc(N2CCOCC2)c(S(=O)(=O)Nc2ccc(OC)cc2)c1,-22.6% (inactive)
18,O=C(NC(=S)Nc1ccccc1N1CCCC1)c1ccccc1Br,-29.8% (inactive)
19,O=C(CCc1nc(-c2ccccc2)no1)N1CCCC1,-20.7% (inactive)
20,COc1cccc(OCC(=O)NNC(=O)C(=O)Nc2ccc(OC)cc2OC)c1,15.4% (active)
21,Cc1cc(C(F)(F)F)c2sc(N)nc2n1,-4.4% (inactive)
22,CC(C)Cn1c(=S)[nH]c2cc(Cl)ccc21,6.5% (active)
23,COc1cc(S(=O)(=O)n2cnc(C)c2)ccc1Cl,-21.2% (inactive)
